Our source for the ETS1 binding intensity values is the supplement of paper PMC10681739.

The full ranking holds about 4,100 sequences; the median of “arbitrary fluorescence units” is about 780, and the highest 2% start at about 22,000. The list comes from a sample in which the highest values are over-represented; it also holds similar and randomly drawn sequences.

For this assay, the target named is T1, ETS1 (UniProt P14921).
T1 sequence: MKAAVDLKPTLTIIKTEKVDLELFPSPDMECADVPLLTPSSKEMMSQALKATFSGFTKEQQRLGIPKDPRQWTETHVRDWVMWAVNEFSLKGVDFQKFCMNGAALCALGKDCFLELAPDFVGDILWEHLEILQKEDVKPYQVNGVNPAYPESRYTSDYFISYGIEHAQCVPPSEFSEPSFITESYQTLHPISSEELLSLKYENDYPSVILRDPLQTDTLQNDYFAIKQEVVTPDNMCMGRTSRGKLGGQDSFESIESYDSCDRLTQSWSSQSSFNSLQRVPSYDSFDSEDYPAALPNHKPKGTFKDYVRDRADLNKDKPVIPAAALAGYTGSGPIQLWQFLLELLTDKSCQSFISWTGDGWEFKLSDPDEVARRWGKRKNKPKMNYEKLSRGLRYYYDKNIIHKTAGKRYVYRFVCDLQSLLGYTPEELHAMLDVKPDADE
Kind of assay: ETS1 binding intensity (PBM fluorescence), ETS1 alone (arbitrary fluorescence units); higher = stronger binding. The settings on record: ETS1 concentration 1 nM; RUNX1 concentration 0 nM. The procedure:
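gcPBM on 36-bp genomic-derived probes (partner site mutated) containing one ETS1 site and no RUNX1 site. Recombinant human ETS1 (1 nM) was incubated alone or with RUNX1 (25 nM) and detected by anti-ETS1 antibody fluorescence. Values are medians over 4 replicate spots (not normalised). The probes sit in constant array flanks that are not printed.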
With CGAGAACGGCGCCACTGAGGAACCGGAAACAAGCCA, the ETS1 binding intensity is 3230. Take TCCCGCTTCGGCCAACAGCCGGGCCACTTCCGGGGC: the ETS1 binding intensity turned out to be 2910. As for GAGGGCTGCTTCCTGCTCTGTGGAGGCCGCTGAGGG, the ETS1 binding intensity was found to be 6710. The result for GGGGGAGTTTTCGGAAGCGCTAACAGCGTTGGGGCC reads 566; that for CTCGGCCAACGCGTGCTCCACTCGGAAGTGGTGCCG, 457. GGGGACCGGAAAGGGAGGGGTGGGCCGTAGGCGCCG yielded an ETS1 binding intensity of 4430. The result for AGAAGTGCAGTGGAGGAGGGCCGGAACGGTGACTAT reads 393; that for GTCTTACTTCCTGTCCCCGCCCACCTCGACTGTCTT, 22700.

As for GCCGCTGGGTAGGCGGAAGTAGCCGCTGGCATGGCA, the ETS1 binding intensity was determined as 2800. The sequence CTGCTTGAGGGTGGAGGGGAGCTTCCGAAGGAGGCC displayed an ETS1 binding intensity of 536. The result for GGCTCTGCCGTCCGCTGACAGGAAGACGCTGACGAC reads 973; that for CCCGGCGGCTACTTTCGGTCACTTTCGCCGGAACCT, 444; that for GAGAACTTCCGGTGCGCTCCCCGGGACTGCAGTCCC, 46000. The result for AATGAGCCCCAGAACCCTTTTCCTTCCGGCCTGCAC reads 1300. The result for GGTGACGTCAACGCGTTCACCAGCCCGGAAGTGCGC reads 1230. In turn, TGCGCTCGATTGTGAGCGGGGGCGGAAAGAGGCGCC showed an ETS1 binding intensity of 471. For AGCACTTCCGTTTGGGCAGGGCTGAGGGCCGGAGGG, the ETS1 binding intensity came out at 16800. The result for TGGGGCTCTTCCTGCTTATGTGAGCACAGCACCTTG reads 4750.

The sequence TGGCTGTCACTTCCTGTCCCACTGTCGTTCCTGGGA registered an ETS1 binding intensity of 20600. To GCCACTTCCGGTCACTCCCCTCAGCGGCCTCGCGCT belongs 39600; to GGCGGGAGAGGAAGCCGGGCGGCCGAAGCTGCCTGT, 811; to CTCCTGGGCTTGTAGTTAGAACATCCTGCAGCAAAG, 1130. For CGATTCCGGATTGGTCCAATTCCAGCGCCGAAGCCC, the ETS1 binding intensity is 673.

For CCGAGCGCATTTTACGTGGTGCTGCATTTCCGGTAG, the ETS1 binding intensity was found to be 3930. The result for TCTGTCGCACATCCGGTGTGAGCTTCGGGGCGGTGG reads 22500.

In the case of CAAAGTGATGGGGGAAATGGTTGTAGTTTTGGGTGG, the ETS1 binding intensity is 514. To GCCACCTTACGACAGCTGTACAGAGCTTCCTTTAGC belongs 390; to AACACTATTTCCTTTCTTGCTGCTCACATTTTAACA, 4990.

As for CAACAACCGGAAGTGGGGCGGGCCGTAGTACCCGCC, the ETS1 binding intensity stood at 35100. To GCGCACTTCCGGGCTGGTGAACGCGTTGACGTCACC belongs 35400; to AAACCAGAGGAAGTGGATTCCAACTACAAACCTCAC, 1830; to CCTTTGGGGTAGCAGTGGCCCCGCGCGGAGGAAGTT, 303. To CTCTTGGCGGACGTTCCACATTGCCACTGACTTTGT belongs 616; to CTTGGGGTCCCCTCGGGTGGTGGCAGGATGTAGGTA, 480.

Consider GCCCTACCCAGCGGCGGCCGGACGCTTCGGCGCAGG, for which the ETS1 binding intensity was 435. Sequence TGGAGCTGTTACGGGGTCCGCGGGGAAGTCTTGGCA had an ETS1 binding intensity of 364. The result for CTTATCAACTACCAAGAGACATTTCCCCTTTGTACT reads 558; that for CGGGAGCGGCCGAAGTGACGACTTCCGGGATGCTCC, 7380; that for CACTCCCCTCCCGAGGTCACACTTCCGGCGGCCACC, 7960. The result for CTGCCCATCGCTGTTAACTTTTCCGCCTCCTTAAAG reads 492; that for CGGAGAGCTCGCGGCAATTCCGTTTCCCCGCCCTTT, 404; that for GGTCGCTCTGGTGACGGGGGAGGAAATTCTGTCCGT, 512. To GCTGCTTCCGGCCGCTGGTCGCAGGGCTGAGGGACT belongs 26400; to CACCCTCACGGAAACAGCTGTGTGTAAGCACCTCCA, 585; to CCAACAGCAGCGCTACTCCCGGCCGCTTCCGCCTGG, 748. Sequence CGGGACTTCCTGTCTTCCCTGTCGCGGAGCTCTGAA had an ETS1 binding intensity of 27000.

As for GCGGGGCGTGTCCACGCACTTCCGGTTTTCTCGAAA, the ETS1 binding intensity stood at 28700. For the sequence TCCCCACACTTCCGGCCCCGCGCGCACAGCCGCACC, the ETS1 binding intensity came out at 25400. GAGAAACGTCAGGCATGGCCGGGCCACCAGGAAAAC gave an ETS1 binding intensity of 347. As for GGGACTGCAGTCCCGGGGAGCGCACCGGAAGTTCTC, the ETS1 binding intensity was determined as 4610.

CACGGAGCCACTTCCGGCGGCTGTGAGCGCAAAACC had an ETS1 binding intensity of 35500.

Regarding GGACGCTTCCGGTGGAAGGGAGCTGTTACGGGGCTT, the ETS1 binding intensity is 32900. The result for ACTTGGCAGTTCCGGGTCCGCGCCCCAGCGCGCCAC reads 2630; that for TGGTGCCAAACATCCGCTAGCCAGAGAAAAACCGAC, 6500. On to CGGGTTAAACAGCAGCCGCGCCCACACTTCCGGGGT, for which the ETS1 binding intensity stood at 2120. To ACAAAGTCAGTGGCAATGTGGAACGTCCGCCAAGAG belongs 384. To CCATTGGCGGGCGGCTTGAATGACGGAAGTGACGGC belongs 872. To GCAGCTTCCGCGGCCCCCGCCCGGCCTGCAGCGCCA belongs 2350. GGACCGGAAGTTAAGGCGTTCGCGGCGTGTGATAAG: the ETS1 binding intensity was determined as 22900. To GCTTGTCTTCCGGTTTCGTCGCCGCCGTAGGCGCAC belongs 16700; to GCGGAGCTTGTAGGCCAGGAGGACTTCCGGGTGGGT, 2220. To AGCTTTTCTGAGAGCGCGGGCAGGATGTGACCTCCC belongs 675; to GCACTTCCGGAGCCGGGCGTCTACAGGCCGAGGCCA, 28500; to GCACTCATTTCCTGTCCCCTGTAGTTTAAAGGTTTT, 19700.
